From ChEMBL document CHEMBL3988442, “University of Dundee, Small-Polar-MMV Screening Library” (2021)

Biological target: AMP-activated protein kinase, AMPK (Homo sapiens) (UniProt P54646+O43741+P54619+Q9UGJ0+Q9Y478+Q13131+Q9UGI9)
Assay: AMP-dependent Kinase enzyme assay. An in vitro enzyme assay that detects ADP turnover that is directly proportional to AMPK activity. This uses naive AMPK that is activated during the assay with MK-8722
Type: functional
Design: scale not given: direction of the effect not stated beside the values
Settings: 30 µM

SMILES | Percent Effect
COCCC1(C(=O)O)CCN(c2cc(C)c3ccccc3n2)CC1 | 3.32%
C[C@@H]1CN(C(=O)C2(Cn3cccn3)CC2)C[C@@]1(O)C1CCC1 | 5.58%
CC(C)N(Cc1ccccn1)C(=O)CN(C)C(=O)c1cccs1 | 10.8%
Cc1cc(N2CCC(n3cc(CCCO)nn3)CC2)ccn1 | 2.02%
COc1c(C2CCCN2CC(=O)N(C)Cc2ccco2)c(C)nn1C (stereo unspecified) | 1.41%
CN1CC2(CCCN(C(=O)Cc3cccc(O)c3)C2)OC1=O (stereo unspecified) | 8.24%
Cn1cc(NC(=O)Cc2ccccc2Br)cc1C(N)=O | 3.12%
CN(Cc1ccccc1)c1cnn(CC2COCCO2)c(=O)c1 (stereo unspecified) | 10.8%
CN1C[C@H](c2ccccc2)[C@H]2CN(C(=O)Cc3cccc(O)c3)CC[C@H]21 | 15.8%
COCCN(Cc1nccs1)c1nc2c(s1)c(C)nn2C | -10%
CC1(c2nccs2)CCN(C(=O)CCN2CCOCC2)CC1 | 10.7%
CC(NC(=O)NC1CCN(Cc2ccncc2)CC1)c1cccc(F)c1 (stereo unspecified) | 1.09%
CCc1nnc(NC(=O)c2c3c(nn2C2CCS(=O)(=O)C2)CCC3)s1 (stereo unspecified) | -8.02%
O=C(CCC1CCCC1)N1C[C@H]2CC[C@@H]1CN(Cc1ccncc1)C2 | 6.08%
CS(=O)(=O)N1CC[C@]2(O)CCN(c3cc(C#N)ccn3)C[C@@H]2C1 | -6.37%
O=S(=O)(NCC1(c2cccs2)CCOCC1)c1ccc2c(c1)OCCO2 | -2.31%
